Among the data in PubChem BioAssay (EPA / NIEHS) are AC50 and outcome values, retold here.

Inconclusive results are not listed. Activity calls are given as the source filed them. Rule for the calls, unless noted: active = hit-call score of the fitted dose curve at least 0.9, where 1 is the maximum; inactive = score below 0.9.

Read-out in experiment [1]: Human Leukocyte Antigen - DR isotype (HLADR), HLA-DRA (gene 3122)
Kind of experiment: BSK_3C_HLADR: BioMAP Diversity Plus: 3C Assay for Human Leukocyte Antigen - DR isotype (HLADR) Biomarker Activity (AID 2283019).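 For outcome: ELISA of cell-surface HLA-DR on HUVEC 24 h after dosing.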 The conditions noted are these: primary human endothelial cells (HUVEC); actives raise or lower the signal. The gist of the method:
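Endothelial cells from human umbilical vein are treated with test chemical; after 24 h, HLA-DR levels are measured by ELISA. Data are fitted in both directions using DMSO as the baseline.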

Read-out in experiment [2]: Interleukin-8 (IL8), CXCL8 (gene 3576)
Briefly: BSK_3C_IL8: BioMAP Diversity Plus: 3C Assay for Interleukin-8 (IL8) Biomarker Activity (AID 2283020). The conditions noted are these: primary human endothelial cells (HUVEC); actives raise or lower the signal. The gist of the method: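 Endothelial primary cells of human umbilical vein origin are dosed with chemical; after 24 h the IL-8 biomarker is measured by ELISA, and concentration–response is fitted in both directions versus DMSO.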

Read-out in experiment [3]: Monokine induced gamma interferon (MIG), CXCL9 (gene 4283)
Briefly: BSK_3C_MIG: BioMAP Diversity Plus: 3C Assay for Monokine induced gamma interferon (MIG) Biomarker Activity (AID 2283021). The following applies: primary human endothelial cells (HUVEC); actives raise or lower the signal. The gist of the method:
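Endothelial primary cells (human umbilical vein) are dosed with test chemical in the 3C system. MIG levels are measured by ELISA at 24 h and fitted in both directions relative to DMSO.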

Experiment [4] in a line: BSK_3C_SRB: Viability Assessment in the BioMAP Diversity Plus: 3C Assay (AID 2283023).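 Note: fitted both ways against DMSO so a hit may be signal rise or drop.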 The conditions noted are these: primary human endothelial cells (HUVEC). A digest of the protocol: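 Cells were dosed with chemical, cultured 24 h, fixed with 10% TCA, stained with 0.1% SRB and read at 560 nm. Human umbilical vein endothelium was used; DMSO served as negative control and baseline.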

Read-out in experiment [5]: Matrix Metallopeptidase 1 (MMP1), MMP1 (gene 4312)
Kind of experiment: BSK_BE3C_MMP1: BioMAP Diversity Plus: BE3C Assay for Matrix Metallopeptidase 1 (MMP1) Biomarker Activity (AID 2283024). The following applies: primary human bronchial epithelial cells; actives raise or lower the signal. The gist of the method:
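MMP1 signal, measured by ELISA after a 24 h chemical exposure of human primary bronchial epithelial cells, is analysed with bidirectional fitting using DMSO as negative control.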

Read-out in experiment [6]: Pselectin, SELP (gene 6403)
Briefly: BSK_4H_Pselectin: BioMAP Diversity Plus: 4H Assay for Pselectin Biomarker Activity (AID 2283026). The conditions noted are these: primary human endothelial cells (HUVEC); actives raise or lower the signal. A digest of the protocol: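 Endothelial primary cells (human umbilical vein) are dosed, incubated 24 h, and assayed for surface P-selectin by ELISA; responses in either direction are fitted relative to the DMSO negative control.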

The nature of experiment [7]: BSK_4H_SRB: Viability Assessment in the BioMAP Diversity Plus: 4H Assay (AID 2283027).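 For AC50: curves fitted both ways versus DMSO so AC50 may be loss or gain.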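 Note: cells exposed to compound for 24 h before staining.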 The following applies: primary human endothelial cells (HUVEC). A digest of the protocol:
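HUVEC, 24 h post-dose; 10% TCA fix, 0.1% SRB stain, A560 nm. Total protein = overt cytotoxicity, parallel to biomarker read. Bidirectional fit vs DMSO baseline.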

Experiment [8] in a line: BSK_BE3C_SRB: Viability Assessment in the BioMAP Diversity Plus: BE3C Assay (AID 2283028).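 For AC50: fitted both ways so AC50 may mark signal gain or loss versus DMSO.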 The conditions noted are these: primary human bronchial epithelial cells. The gist of the method:
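Overt cytotoxicity was assessed as total protein in confluent human primary bronchial epithelial cultures 24 h after chemical addition, using 0.1% sulforhodamine B staining read at 560 nm.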

Read-out in experiment [9]: Thrombomodulin, THBD (gene 7056)
Briefly: BSK_3C_Thrombomodulin: BioMAP Diversity Plus: 3C Assay for Thrombomodulin Biomarker Activity (AID 2283029). The following applies: primary human endothelial cells (HUVEC); actives raise or lower the signal. A digest of the protocol:
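Endothelial cells from umbilical vein are dosed with test chemical and incubated 24 h. Thrombomodulin is then quantified by ELISA, with DMSO serving as negative control and activity baseline.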

Read-out in experiment [10]: Vascular endothelial growth factor receptor 2 (Homo sapiens) (UniProt P35968)
Kind of experiment: BSK_4H_VEGFRII: BioMAP Diversity Plus: 4H Assay for Vascular endothelial growth factor receptor 2 (VEGFR2) Biomarker Activity (AID 2283031). The conditions noted are these: primary human endothelial cells (HUVEC); actives raise or lower the signal. The gist of the method: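 VEGFRII levels on human vascular endothelial primary cells were determined by ELISA at 24 hours post-dosing, with gain- or loss-of-signal fitted against DMSO controls.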

Read-out in experiment [11]: Human Leukocyte Antigen - DR isotype (HLADR), HLA-DRA (gene 3122)
Kind of experiment: BSK_BE3C_HLADR: BioMAP Diversity Plus: BE3C Assay for Human Leukocyte Antigen - DR isotype (HLADR) Biomarker Activity (AID 2283032). The conditions noted are these: primary human bronchial epithelial cells; actives raise or lower the signal. A digest of the protocol: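 Chemicals are dosed onto BE3C bronchial epithelial cultures of human origin and left 24 h. HLA-DR is then measured by ELISA, and the endpoint is fitted in both directions using DMSO as the activity baseline.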

Read-out in experiment [12]: Vascular cell adhesion molecule 1 (VCAM1), VCAM1 (gene 7412)
Briefly: BSK_4H_VCAM1: BioMAP Diversity Plus: 4H Assay for Vascular cell adhesion molecule 1 (VCAM1) Biomarker Activity (AID 2283033).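 For outcome: cell-surface VCAM-1 protein measured by ELISA.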 The following applies: primary human endothelial cells (HUVEC); actives raise or lower the signal. A digest of the protocol:
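Chemicals are added to primary human umbilical vein endothelial cells. After 24 h, VCAM-1 levels are measured by ELISA. Values come from bidirectional fitting referenced to DMSO.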

Read-out in experiment [13]: Interferon-gamma inducible Protein 10 (IP10), CXCL10 (gene 3627)
Briefly: BSK_BE3C_IP10: BioMAP Diversity Plus: BE3C Assay for Interferon-gamma inducible Protein 10 (IP10) Biomarker Activity (AID 2283034). The conditions noted are these: primary human bronchial epithelial cells; actives raise or lower the signal. The gist of the method: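 IP-10 quantified by ELISA serves as the endpoint. Cells: primary human bronchial epithelium, read 24 h after compound addition. Activity is derived by bidirectional fitting with DMSO as negative control.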

Read-out in experiment [14]: Monokine induced gamma interferon (MIG), CXCL9 (gene 4283)
Briefly: BSK_BE3C_MIG: BioMAP Diversity Plus: BE3C Assay for Monokine induced gamma interferon (MIG) Biomarker Activity (AID 2283035).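 For outcome: MIG protein measured by ELISA in BE3C cultures after 24 h of dosing.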 The conditions noted are these: primary human bronchial epithelial cells; actives raise or lower the signal. A digest of the protocol: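 Dose cells (human primary bronchial epithelial), incubate 24 h, quantify MIG by ELISA, then fit concentration–response in both directions relative to DMSO control.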

Read-out in experiment [15]: Transforming growth factor beta 1 (TGFb1), TGFB1 (gene 7040)
Kind of experiment: BSK_BE3C_TGFb1: BioMAP Diversity Plus: BE3C Assay for Transforming growth factor beta 1 (TGFb1) Biomarker Activity (AID 2283036;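 note: TGF-b1 protein level measured by ELISA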). The conditions noted are these: primary human bronchial epithelial cells; actives raise or lower the signal. The gist of the method:
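Bronchial epithelial primary cells are treated with test chemical, then TGF-b1 is quantified by ELISA after 24 hours. Values derive from bidirectional fitting against DMSO, with cytotoxicity checked by SRB staining in parallel cultures.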

The nature of experiment [16]: BSK_3C_Vis: BioMAP Diversity Plus: 3C Assay for Morphology Visualization (AID 2283025).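 Note: fitted both ways so gain or loss versus DMSO counts.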 The following applies: primary human endothelial cells (HUVEC). The gist of the method:
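Morphology read by light microscopy serves as a background control for the multiplexed 3C assay in human umbilical vein endothelial cells, taken 24 h after dosing, with DMSO as the negative control and bidirectional curve fitting.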

Read-out in experiment [17]: Plasminogen activator inhibitor-1 (PAI1), SERPINE1 (gene 5054)
Kind of experiment: BSK_BE3C_PAI1: BioMAP Diversity Plus: BE3C Assay for Plasminogen activator inhibitor-1 (PAI1) Biomarker Activity (AID 2283037). The conditions noted are these: primary human bronchial epithelial cells; actives raise or lower the signal. A digest of the protocol:
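Values derive from bidirectional fitting against DMSO baseline of PAI-1 levels, measured by ELISA in human bronchial epithelial cells 24 h after compound addition.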

Read-out in experiment [18]: urokinase plasminogen activator (uPA), PLAU (gene 5328)
Kind of experiment: BSK_BE3C_uPA: BioMAP Diversity Plus: BE3C Assay for urokinase plasminogen activator (uPA) Biomarker Activity (AID 2283038).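 Note: uPA protein level quantified by ELISA in cell cultures; uPA read one day after compound addition.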 The following applies: primary human bronchial epithelial cells; actives raise or lower the signal. A digest of the protocol: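 Measured by ELISA: uPA from human primary bronchial epithelial cells 24 h after chemical treatment. Values derive from bidirectional curve fitting with DMSO serving as negative control. Total protein by SRB staining in parallel wells flagged overt cytotoxicity.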

Read-out in experiment [19]: Urokinase-type plasminogen activator receptor (uPAR), PLAUR (gene 5329)
Briefly: BSK_4H_uPAR: BioMAP Diversity Plus: 4H Assay for Urokinase-type plasminogen activator receptor (uPAR) Biomarker Activity (AID 2283030). The following applies: primary human endothelial cells (HUVEC); actives raise or lower the signal. A digest of the protocol:
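Chemicals are dosed onto human vascular endothelial primary cells (umbilical vein). After 24 h, uPAR is read by ELISA. Gain or loss of signal is fitted relative to DMSO.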

Experiment [20] addresses human Vitamin D Receptor (VDR), VDR (gene 7421) (UniProt P11473). Kind of experiment: ATG_VDR_TRANS: Attagene TRANS-FACTORIAL HepG2 Assay for human Vitamin D Receptor (VDR) (AID 2283022; active = hit-call score of the fitted dose curve at least 0.9, where 1 is the maximum). The gist of the method: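 Fluorescence of labelled reporter cDNA fragments, resolved by capillary electrophoresis, gives mRNA induction after 24 h treatment of HepG2 cells carrying transfected Gal4-fusion reporter units. Activity is fitted in the positive direction with DMSO as baseline.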

human Vitamin D Receptor (VDR), VDR (gene 7421), sequence (P11473 whole entry, looked up, the tested form may be a part): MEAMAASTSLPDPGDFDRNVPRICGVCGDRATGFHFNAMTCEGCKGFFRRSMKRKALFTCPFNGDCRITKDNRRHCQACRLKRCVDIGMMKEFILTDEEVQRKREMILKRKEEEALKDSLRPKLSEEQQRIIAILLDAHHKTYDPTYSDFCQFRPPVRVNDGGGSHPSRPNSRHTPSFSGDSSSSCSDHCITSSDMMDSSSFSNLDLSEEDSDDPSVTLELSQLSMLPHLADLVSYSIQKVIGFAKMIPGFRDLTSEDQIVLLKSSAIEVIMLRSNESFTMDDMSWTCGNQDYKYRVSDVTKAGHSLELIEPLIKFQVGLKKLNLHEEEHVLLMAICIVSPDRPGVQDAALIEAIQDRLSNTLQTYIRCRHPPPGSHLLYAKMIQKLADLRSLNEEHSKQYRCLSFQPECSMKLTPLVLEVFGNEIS

A word on the AC50: it is the midpoint of the concentration-response curve, whichever way the signal moves. Turning to `O=C(Nc1ccc([N+](=O)[O-])cc1Cl)c1cc(Cl)ccc1O`, the AC50 in experiment [1] was 0.169 µM (active); in [4], 0.589 µM (active); in experiment [6], 0.302 µM (active); in [7], 0.516 µM (active); in experiment [8], 0.34 µM (active); in experiment [9], 0.148 µM (active). The AC50 is 0.148 µM (active) in [11], 0.412 µM (active) in [12], 0.302 µM (active) in experiment [13] and 0.148 µM (active) in experiment [14]. Moreover, the outcome in [2], in [3], in experiment [5], in experiment [10] and in [15] was inactive.

As for `COC(=O)CSc1cc(N=c2sc(=O)n3n2CCCC3)c(F)cc1Cl`, the outcome in experiment [1], in experiment [2], in [3], in experiment [4], in experiment [5] and in experiment [16] was inactive. In addition, the result in experiment [6], in experiment [7], in experiment [8], in experiment [11], in experiment [12] and in experiment [13] was inactive. The result in experiment [15], in experiment [17] and in experiment [18] was inactive. Also, the AC50 in experiment [9] was 1.21 µM (active).

With `CCSC(=O)N(CC(C)C)CC(C)C`, the outcome in experiment [1], in experiment [2], in experiment [3], in experiment [4], in experiment [5] and in [16] was inactive. For the same compound, the result in experiment [6], in experiment [7], in experiment [8], in [9], in experiment [19] and in [11] was inactive. Also, the result in experiment [12], in experiment [13], in [14], in experiment [15] and in experiment [18] was inactive.

Regarding `CCC(C)OC(=O)N1CCCCC1CCO` (stereo not drawn), the result in experiment [1], in experiment [2], in experiment [3], in experiment [4], in experiment [5] and in experiment [16] was inactive. Moreover, the outcome in experiment [6], in experiment [7], in experiment [8], in [9], in [11] and in experiment [12] was inactive. Also, the outcome in experiment [13], in experiment [14] and in [15] was inactive.

`CCNc1nc(N)nc(Cl)n1`: the result in [1], in experiment [2], in experiment [3], in [4], in experiment [5] and in [16] was inactive. The result in experiment [6], in experiment [7], in [8], in [9], in experiment [10] and in experiment [11] was inactive. The outcome in experiment [12], in [13] and in experiment [15] was inactive.

As for `CC(C)(C)[C@@H](O)[C@@H](Cc1ccc(Cl)cc1)n1cncn1`, the results for the AC50 in [1] and in [16] were 7.11 µM (active) and 39 µM (active), respectively. The outcome in experiment [2], in experiment [3], in experiment [4], in [5], in [6] and in experiment [7] was inactive. In addition, the result in [8], in experiment [9], in [11], in [12], in [13] and in experiment [15] was inactive.

`C#C[C@]1(O)CC[C@H]2[C@@H]3CCC4=CC(=O)CC[C@@H]4[C@H]3CC[C@@]21CC`: the values for the AC50 in [1] and in experiment [5] were 20 µM (active) and 3.16 µM (active), respectively. Moreover, the outcome in experiment [2], in [3], in experiment [20], in experiment [4], in experiment [16] and in [6] was inactive. Further, the outcome in experiment [7], in experiment [8], in [9], in experiment [11], in experiment [12] and in [13] was inactive. In addition, the result in [15] and in [17] was inactive.
